36 molecules from PubChem BioAssay (NCI) can be followed below.

SMILES strings stand for the structures. Compounds without any hit were thinned out: in the full panel of roughly 79,000, 15% have a hit. A number with no mark means an inactive call. The source made the active and inactive calls. No stated cut-off is given here; in the data, active means growth inhibition above about 70%; inactive means the rest.

The nature of the first experiment: NCI Yeast Anticancer Drug Screen. Data for the bub3 strain (AID 167). The conditions noted are these: S. cerevisiae bub3 mutant strain, at 100.0 µM, stronger effect = higher value. In outline: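 Readout: yeast growth inhibition, expressed relative to vehicle-only wells. The test organism is a mutant strain from a panel with lesions in DNA repair or checkpoint genes.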
On to `CN(C)CC(CN(C)C)C(=O)/C=C/c1ccc(Cl)cc1Cl`, for which the growth inhibition was 97% (active). Still for that read-out and setting: for `c1ccc2c(c1)ccn2CCc1c[nH]c2ccccc12` the value was 95% (active); for `Cc1ccccc1NC(=O)c1c(C)oc2c1C(=O)c1ccccc1C2=O`, 85% (active). Regarding `CC(C)OC(=O)NNc1c(Cl)cc(Cl)cc1Cl`, the growth inhibition is 81% (active).

On to `COc1ccc2nc3cccc([N+](=O)[O-])c3c(NCCNCCO)c2c1`, for which the growth inhibition was 96% (active). Still for that read-out and setting: the same measure for `COc1ccc2c(c1)CCCC(Br)C2=O` (centres undefined): 97% (active); for `CCC(OC(C)=O)C1CC(C(C)C)CCC1C` (centres undefined): 84% (active). On the same count and under the same terms, for `O=S(=O)(c1cccc(C(F)(F)F)c1)N1c2ccccc2-n2cccc2C1c1cccnc1` (centres undefined) the value was 90% (active); for `c1ccc(-c2cc(C3CO3)c3ccccc3n2)cc1` (centres undefined), 99% (active). The same measure, in the same setting: for `COc1ccc(/C=C2\SC(=S)N(/C=C3\C(=O)N(c4ccccc4)N=C3C)C2=O)cc1OC` the value was 65%; for `CC1=CC(=C(c2ccc(N)c(C)c2)c2ccc(N)c(C)c2)C=CC1=N`, 96% (active). As to `CC(/C=C/c1ccc([N+](=O)[O-])o1)=N/N1CC(CN2CCOCC2)OC1=O` (centres undefined), the growth inhibition is 94% (active). Same read-out and setting: for `C=CC(C)(C)N1C(=O)C(C(C)=O)=C(O)C1Cc1c[nH]c2ccccc12` (centres undefined) the value was 84% (active); for `O=C1c2cccc3cccc(c23)C(=O)N1CCNCCN1C(=O)c2cccc3cccc(c23)C1=O`, -3%. For the molecule `Cc1ccc([N+](=O)[O-])c2c(NCCC[N+](C)(C)[O-])c3ccccc3nc12`, the growth inhibition is -17%. As for `COC(=O)C(Cc1c[nH]c2ccccc12)N1CN(C)c2ccccc2C1=O` (centres undefined), the growth inhibition is 99% (active). Same read-out and setting: the same measure for `O=C(/N=N/C(=O)Oc1ccccc1)Oc1ccccc1`: 65%; for `COc1cc([C@@H]2c3cc4c(cc3[C@@H](NC(=O)NO)[C@H]3COC(=O)[C@H]23)OCO4)cc(OC)c1O`: -3%. As for `CC1(C)CC(=O)C(/C=N/c2nc(-c3ccc(Br)cc3)cs2)=C(O)C1`, the growth inhibition was 98% (active). Take `CCOC(=O)/C(=C/c1cccc(Cl)c1)N(CC)CC`: the growth inhibition was 96% (active).

`CC(C)OC(=O)NNc1cccc(Cl)c1`: the growth inhibition is 98% (active). Turning to `CCC(=O)C1=C(O)c2cc(OC)ccc2CC1C(=O)OC` (centres undefined), the growth inhibition was 15%. With `O=S(=O)(NC1CCCC(c2ccccc2)C1)c1ccccc1` (centres undefined), the growth inhibition was 87% (active). On the same count and under the same terms, for `COc1ccc2nc3cccc([N+](=O)[O-])c3c(NCCCCCC(=O)O)c2c1` the value was 99% (active). Same read-out and setting: the same measure for `CCO/C=C1\SC(=S)N(c2ccc(OCC)cc2)C1=O`: 58%.

As to `COc1cc(OC)c(CSCC(NC(=O)OCC2c3ccccc3-c3ccccc32)C(=O)O)c(OC)c1` (centres undefined), the growth inhibition is 98% (active).

Take `COC(=O)c1ccccc1N=NNc1cccc(SC)c1`: the growth inhibition is 89% (active). As to `CC1=NN(C(=O)c2ccccc2O)C(=O)/C1=C/c1ccco1`, the growth inhibition is 97% (active).

With `COc1ccccc1NC(=O)c1ccc(Cl)cc1`, the growth inhibition was 7%.

For the molecule `CC(C)=CCC/C(C)=C/CN1C(=O)C=CC1=O`, the growth inhibition was 99% (active).

In the case of `O=C1CSC(c2ccccc2)N1c1ccc(-c2ccc(-n3c(-c4ccccc4)nc4ccccc4c3=O)cc2)cc1` (centres undefined), the growth inhibition was 59%. As for `N#CC1OB(O)c2ccccc21` (centres undefined), the growth inhibition was -4%. For the molecule `O=C(NCCNCCNC(=O)c1cc(-c2ccccc2)nc2ccccc12)c1cc(-c2ccccc2)nc2ccccc12`, the growth inhibition is -2%.

As to `Brc1ccc(B2Nc3ccccc3N2)cc1`, the growth inhibition was 52%. Same read-out and setting: the same measure for `CCOP(=O)(OCC)/C(C#N)=C/c1cccc(Oc2ccccc2)c1`: 97% (active).

The nature of another experiment: NCI Yeast Anticancer Drug Screen. Data for the wt2 strain (AID 169).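 Further: 0% = growth of vehicle-treated yeast cultures.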 As to conditions: S. cerevisiae wt2 strain growth inhibition; at 1.2 µM; stronger effect = higher value. In outline: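 Yeast cells were exposed to test compounds, and growth inhibition was measured relative to vehicle-treated controls.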
Regarding `CN(C)CC(CN(C)C)C(=O)/C=C/c1ccc(Cl)cc1Cl`, the growth inhibition is -2%. Same read-out and setting: the same measure for `c1ccc2c(c1)ccn2CCc1c[nH]c2ccccc12`: -29%; for `Cc1ccccc1NC(=O)c1c(C)oc2c1C(=O)c1ccccc1C2=O`: -6%; for `CC(C)OC(=O)NNc1c(Cl)cc(Cl)cc1Cl`: 2%. Same read-out and setting: for `COc1ccc2nc3cccc([N+](=O)[O-])c3c(NCCNCCO)c2c1` the value was -2%; for `COc1ccc2c(c1)CCCC(Br)C2=O` (centres undefined), -41%; for `CCC(OC(C)=O)C1CC(C(C)C)CCC1C` (centres undefined), -1%. The same measure, in the same setting: for `O=S(=O)(c1cccc(C(F)(F)F)c1)N1c2ccccc2-n2cccc2C1c1cccnc1` (centres undefined) the value was -23%; for `c1ccc(-c2cc(C3CO3)c3ccccc3n2)cc1` (centres undefined), -1%. On to `COc1ccc(/C=C2\SC(=S)N(/C=C3\C(=O)N(c4ccccc4)N=C3C)C2=O)cc1OC`, for which the growth inhibition was -2%. Regarding `CC1=CC(=C(c2ccc(N)c(C)c2)c2ccc(N)c(C)c2)C=CC1=N`, the growth inhibition is -33%. As for `CC1C(c2ccccc2)SC(=N)N1C` (centres undefined), the growth inhibition is 1%. Regarding `CC(/C=C/c1ccc([N+](=O)[O-])o1)=N/N1CC(CN2CCOCC2)OC1=O` (centres undefined), the growth inhibition is -3%. As for `O=C1c2cccc3cccc(c23)C(=O)N1CCNCCN1C(=O)c2cccc3cccc(c23)C1=O`, the growth inhibition was 0%. Turning to `Cc1ccc([N+](=O)[O-])c2c(NCCC[N+](C)(C)[O-])c3ccccc3nc12`, the growth inhibition was 0%. Consider `COC(=O)C(Cc1c[nH]c2ccccc12)N1CN(C)c2ccccc2C1=O` (centres undefined), for which the growth inhibition was 8%.

For the molecule `O=C(/N=N/C(=O)Oc1ccccc1)Oc1ccccc1`, the growth inhibition was -46%. In the case of `COc1cc([C@@H]2c3cc4c(cc3[C@@H](NC(=O)NO)[C@H]3COC(=O)[C@H]23)OCO4)cc(OC)c1O`, the growth inhibition is 0%. On to `CC1(C)CC(=O)C(/C=N/c2nc(-c3ccc(Br)cc3)cs2)=C(O)C1`, for which the growth inhibition was 0%. For the molecule `CCOC(=O)/C(=C/c1cccc(Cl)c1)N(CC)CC`, the growth inhibition is 5%. Turning to `CC(C)OC(=O)NNc1cccc(Cl)c1`, the growth inhibition is 1%. On to `CCC(=O)C1=C(O)c2cc(OC)ccc2CC1C(=O)OC` (centres undefined), for which the growth inhibition was -2%.

`O=S(=O)(NC1CCCC(c2ccccc2)C1)c1ccccc1` (centres undefined): the growth inhibition is -4%.

`COc1ccc2nc3cccc([N+](=O)[O-])c3c(NCCCCCC(=O)O)c2c1`: the growth inhibition is 6%. Regarding `CCO/C=C1\SC(=S)N(c2ccc(OCC)cc2)C1=O`, the growth inhibition is -28%. As to `COc1cc(OC)c(CSCC(NC(=O)OCC2c3ccccc3-c3ccccc32)C(=O)O)c(OC)c1` (centres undefined), the growth inhibition was -1%. `COC(=O)c1ccccc1N=NNc1cccc(SC)c1`: the growth inhibition was -11%. On the same count and under the same terms, for `CC1=NN(C(=O)c2ccccc2O)C(=O)/C1=C/c1ccco1` the value was 11%; for `COc1ccccc1NC(=O)c1ccc(Cl)cc1`, -1%; for `CC(C)=CCC/C(C)=C/CN1C(=O)C=CC1=O`, 24%. Still for that read-out and setting: for `O=C1CSC(c2ccccc2)N1c1ccc(-c2ccc(-n3c(-c4ccccc4)nc4ccccc4c3=O)cc2)cc1` (centres undefined) the value was 0%.

In the case of `O=C(NCCNCCNC(=O)c1cc(-c2ccccc2)nc2ccccc12)c1cc(-c2ccccc2)nc2ccccc12`, the growth inhibition is -2%. Take `Brc1ccc(B2Nc3ccccc3N2)cc1`: the growth inhibition is -4%. Still for that read-out and setting: for `CCOP(=O)(OCC)/C(C#N)=C/c1cccc(Oc2ccccc2)c1` the value was 1%.
